# PubChem BioAssay AID463173 (ICCB-Longwood Screening Facility, Harvard Medical School, 2010)
# Hit rate of the full screen: of about 52,000 compounds, about 1,700 (3.3%) were called active. No stated cut-off is given here; in the data, active means survival mostly below about 52% (no sharp cut-off); inactive means mostly above about 56%. This excerpt belongs to a sample that is enriched for actives.
# Tested on: Wild type
# Test: S. aureus survival, RN4220 and DeltatarO strains – OD600, teichoic acid synthesis inhibitors, primary screen (AID 463173)
# Conditions: S. aureus RN4220 wild type/DeltatarO growth, OD600, 18 h, active compounds read low, screened at 18.75 µg/mL (by protocol)
row,SMILES,survival
1,Cc1sc2nc(SCC(=O)N(CCO)CCO)n(C3CCCCC3)c(=O)c2c1C,106% (inactive)
2,CC(C)CC(=O)NCC(c1ccc2c(c1)OCO2)N1CCN(c2ccccc2F)CC1 (stereo not drawn),76% (inactive)
3,Cn1c(=O)c2c(-c3ccc(Cl)cc3)ccnc2n(C)c1=O,68% (inactive)
4,Cc1ccccc1NC(=O)c1c(NC(=O)Cc2ccccc2)sc2c1CCC2,48% (inactive)
5,O=c1c2ccccc2n(Cc2ccccc2Cl)c(=O)n1CCc1ccccc1,15% (active)
6,Cc1ccc(S(=O)(=O)NCC(c2ccco2)N2CCOCC2)cc1 (stereo not drawn),78% (inactive)
7,CC(C)Cn1c(=O)c2ccccc2n2c(CCC(=O)N3CCN(c4ccccc4)CC3)nnc12,127% (inactive)
8,CN1c2ccccc2Oc2nnc(N3CCN(Cc4ccccc4)CC3)cc21,110% (inactive)
9,CN(C)CCNC(=O)C(=O)NCC(c1ccc2c(c1)OCO2)N1CCOCC1 (stereo not drawn),73% (inactive)
10,O=C(NCc1ccccc1)c1ccc(NC(=O)c2nsc3ccccc23)cc1,55% (inactive)
11,COCCn1c(CNC(=O)c2ccccc2C)nc2cccnc21,69% (inactive)
12,Cc1cc(C)c(C#N)c(N2CCN(c3cccc(C)c3C)CC2)n1,109% (inactive)
13,CCOC(=O)c1scc(-c2ccc(C)cc2)c1S(=O)(=O)Nc1ccc(F)c(F)c1,72% (inactive)
14,Cc1nn(C)c(C)c1CCNC(=O)Nc1ccccc1C(F)(F)F,1% (active)
15,CC1Oc2ccccc2N(CC(=O)NCc2ccccc2)C1=O (stereo not drawn),105% (inactive)
16,CCCN1CCN(CC2=C(C(=O)OCC)C(c3ccc(OC(C)C)cc3)NC(=O)N2)CC1 (stereo not drawn),72% (inactive)
17,O=S(=O)(c1ccccc1)c1nc(-c2ccc(Cl)cc2Cl)oc1N1CCCCC1,57% (inactive)
18,CC(C)OCCCn1c(SCc2ccccc2C#N)nc2c(sc3ccccc32)c1=O,76% (inactive)
19,CCOC(=O)N1CCN(C(=O)c2c(C)nn(-c3cccc(C)c3)c2-n2cccc2)CC1,-3% (active)
20,Cc1nc2nc(NCc3ccccc3Cl)[nH]n2c(=O)c1Cc1ccccc1,86% (inactive)
21,Cc1ccc(Sc2ccc(N3CCCC(C(=O)Nc4ccc(Cl)cc4)C3)nn2)cc1 (stereo not drawn),71% (inactive)
22,CCc1ccc2ncc3c(-c4ccc(C)cc4)nn(CC(=O)NCc4ccccc4)c3c2c1,65% (inactive)
23,CCC(=O)N1CCc2cc(Br)cc(S(=O)(=O)N3CCC(C(=O)Nc4cccc(C)c4)CC3)c21,94% (inactive)
24,COc1ccc2c(c1)-c1nc(NC(=O)c3ccccc3F)sc1CC2,-1% (active)
25,CN1/C(=C2/SC(=O)N(Cc3ccccc3)C2=O)Sc2ccccc21,118% (inactive)

row,SMILES,survival
1,CSc1nc(Nc2ccc(F)cc2)cc(-c2ccccc2)n1,-2% (active)
2,O=C(Nc1nc2ccc(F)cc2s1)c1nc(S(=O)(=O)Cc2ccccc2)ncc1Cl,27% (inactive)
3,CCn1c(SC)nnc1C1CCCN(C(=O)c2ccccc2-c2ccccc2)C1 (stereo not drawn),120% (inactive)
4,CCc1ccc(OCCCn2c(-c3ccc(Cl)cc3)nc3ccccc3c2=O)cc1,52% (inactive)
5,CCOC(=O)c1ccc(NC(=O)CN2c3ccccc3S(=O)(=O)c3ccccc32)cc1,121% (inactive)
6,COc1cc(NC(=O)c2ccccc2)c(OC)cc1NC(=O)CN1CCCCC1,109% (inactive)
7,COc1ccc(Nc2oc(/C=C/c3ccccc3OC)nc2C#N)cc1,86% (inactive)
8,Cc1nc2c(C(=O)NCCc3ccccc3)cnn2c(C)c1Cc1c(F)cccc1Cl,71% (inactive)
9,CCc1nn(CC(=O)Nc2ccc(C)cc2C)c(=O)c2cc3sccc3n12,90% (inactive)
10,Cc1onc(-c2c(Cl)cccc2Cl)c1C(=O)n1c(C)nc2ccccc21,105% (inactive)
11,O=C(Cc1ccccc1)Nc1c(C(=O)c2ccccc2)oc2ccccc12,7% (active)
12,COc1ccccc1N1CCN(C(=O)C2CCN(S(=O)(=O)Cc3ccccc3)CC2)CC1,84% (inactive)
13,CCOC(=O)CC(NC(=O)c1cc2c(=O)n3cccc(C)c3nc2s1)c1ccc(OCC(C)C)c(OC)c1 (stereo not drawn),77% (inactive)
14,CCC(=O)C1=C(c2cccc([N+](=O)[O-])c2)N(C(=O)CC)n2c(nnc2C2CCCCC2)S1,63% (inactive)
15,COc1ccc(Nc2cc(C(=O)NCCCN(C)C3CCCCC3)c3ccccc3n2)cc1,99% (inactive)
16,O=C(NCC(c1cccnc1)N1CCc2ccccc2C1)C(=O)Nc1cccc(Cl)c1 (stereo not drawn),47% (inactive)
17,Cc1nnc(SCC(=O)N(C2CCCCC2)C2CCCCC2)[nH]c1=O,117% (inactive)
18,CC1(C)CC(=O)c2cc(C(=O)Nc3ccc(Cl)cc3)c(=O)[nH]c2C1,71% (inactive)
19,CCOc1ccc(-c2nc(CSCC(=O)N3CCN(c4ccc(F)cc4)CC3)c(C)o2)cc1,113% (inactive)
20,O=C(CCC1N=C2c3ccccc3N=C(SCC(=O)Nc3ccccc3F)N2C1=O)NCc1ccccc1 (stereo not drawn),76% (inactive)
21,COc1ccc(-c2cc(C(F)(F)F)nc(SCC(=O)NCc3ccc(Cl)cc3)n2)cc1,83% (inactive)
22,CCOC(=O)Cn1c(=N)n(Cc2ccc(C(C)(C)C)cc2)c2ccccc21,95% (inactive)
23,O=C(Cn1cnc2nc3c(cc2c1=O)CCCC3)Nc1ccc(F)cc1Cl,72% (inactive)
24,COc1ccc(-c2noc(CSc3nnc(Cc4ccccc4)n3-c3cccc(C)c3)n2)cc1,67% (inactive)
25,Cc1ccc(CNS(=O)(=O)c2ccc(C(=O)N(C)C)s2)cc1,-6% (active)

row,SMILES,survival
1,Cc1ccc(C)c(N2CCN(C(=O)C3CCN(c4nc(-c5ccc(C(C)C)cc5)no4)CC3)CC2)c1,87% (inactive)
2,Cc1ccc(NS(=O)(=O)c2ccc3c(c2)NC(=O)CCS3)cc1C,63% (inactive)
3,Cc1ccc(CNS(=O)(=O)c2cc3c(cc2Cl)NC(=O)CO3)o1,124% (inactive)
4,COc1cc2c(cc1OC)C(COc1ccccc1OC)N(C(=O)c1ccc(S(=O)(=O)N3CCCC3)cc1)CC2 (stereo not drawn),0% (active)
5,O=C(Cn1ccc2cc(S(=O)(=O)N3CCCCCC3)ccc21)NCCc1ccccc1Cl,72% (inactive)
6,Cc1cc(C)cc(-n2c(SCC(=O)N3CCc4ccccc43)nc3c([nH]c4ccccc43)c2=O)c1,14% (active)
7,CCC(=O)N1CCc2cc(S(=O)(=O)N(C)c3cccc(C)c3)ccc21,86% (inactive)
8,CC(=O)Nc1c(C)nn(-c2ccccc2)c1N1CCC(C(=O)NCc2cccc(Cl)c2)CC1,71% (inactive)
9,c1ccc(OCCn2c(COc3ccccc3)nc3ccccc32)cc1,-15% (active)
10,CCC(C)c1ccc(OCC(=O)Nc2cccc(-c3nc4ncccc4o3)c2)cc1 (stereo not drawn),6% (active)
11,O=C(Nc1cccc2cccnc12)c1cccc2c(Br)cccc12,77% (inactive)
12,Cc1ccc(-c2nc(S(=O)(=O)c3ccc(C)cc3)c(N3CCCCCC3)o2)cc1,84% (inactive)
13,COc1ccc(-n2ccnc(NCc3ccc(Cl)cc3)c2=O)cc1,0% (active)
14,CCCC12CN3CC(CCC)(CN(C1)C3c1ccc(OC(C)C)cc1)C2=O (stereo not drawn),39% (inactive)
15,CC(C)(C)c1ccc(S(=O)(=O)N2CCC(Oc3ccc(-n4cnnn4)cc3)CC2)cc1,81% (inactive)
16,Cc1c(Cl)cccc1NC(=O)c1ccc2c(c1)nnn2C1CCCC1,120% (inactive)
17,O=C1CC(c2nc3ccccc3n2CCC2CCCCC2)CN1c1ccccc1Cl (stereo not drawn),32% (active)
18,CCC(Oc1ccc(F)cc1)C(=O)Nc1cc(-c2ccc(C)cc2)no1 (stereo not drawn),64% (inactive)
19,Cc1ccc(C)c(N2CCN(C(=O)C3CCC(CNS(=O)(=O)c4ccc(Br)s4)CC3)CC2)c1 (stereo not drawn),76% (inactive)
20,CCOc1ccccc1NC(=O)N1c2ccccc2Sc2ccccc21,61% (inactive)
21,CCOc1ccc(C(CC(=O)Nc2cc(C)c(Cl)cc2OC)N2Cc3ccccc3C2=O)cc1OC (stereo not drawn),65% (inactive)
22,COC(=O)c1ccc(NC(=O)CC2C(=O)N(c3cccc(OC)c3)C(=O)N2C(C)C)cc1 (stereo not drawn),78% (inactive)
23,O=C(NCc1ccccc1)c1nc(S(=O)(=O)Cc2ccc(F)cc2)ncc1Cl,-5% (active)
24,Cn1c(C=Nc2ccc(Cl)cc2)nc2ccccc21,111% (inactive)
25,COc1ccc(CNC(=O)c2cnn(-c3ccc(OC)cc3)c2C2CCN(C(=O)OC(C)(C)C)CC2)cc1,76% (inactive)

row,SMILES,survival
1,CCCCOc1cccc(C2c3c(oc4ccccc4c3=O)C(=O)N2c2ccccn2)c1 (stereo not drawn),68% (inactive)
2,O=C(NCCC1=CCCCC1)c1ccc2c(=O)n3nc(Nc4ccccc4)sc3nc2c1,72% (inactive)
3,CCOc1ccc(OCC)c(NC(=O)c2cc(CN3CCOCC3)on2)c1,72% (inactive)
4,O=C(Cc1cccs1)NC1CC(=O)N(c2ccccc2)C1 (stereo not drawn),78% (inactive)
5,CC(=O)Nc1ccc(NC(=O)c2cc(-c3ccc4c(c3)OCCO4)on2)cc1,109% (inactive)
6,COc1ccc(CNC(=O)CCC2N=C3c4ccccc4N=C(SCc4ccccc4F)N3C2=O)cc1 (stereo not drawn),10% (active)
7,COc1ccc(Nc2ncc3c(n2)CCN(Cc2ccc(Br)s2)C3)c(OC)c1,127% (inactive)
8,N=c1nc(SCCC(=O)O)ss1,112% (inactive)
9,Cc1cc(=O)[nH]c(SCC(=O)N(c2ccccc2)c2ccccc2)n1,103% (inactive)
10,COc1cc2c(cc1OC)C(COc1ccccc1OC)N(C(=O)c1ccccc1OC)CC2 (stereo not drawn),73% (inactive)
11,CC(C)c1ccccc1NC(=O)Cn1cnc2c1c(=O)n(C)c(=O)n2C,93% (inactive)
12,COc1ccc(-n2ccnc(NCc3ccccc3Cl)c2=O)cc1OC,71% (inactive)
13,COc1ccc(-c2noc(COc3ccc(Br)cc3C)n2)cc1OC,11% (active)
14,COc1ccc(OCC(=O)NCc2ccc3c(c2)CCN3C(=O)c2cccc(C)c2)cc1,72% (inactive)
15,Cc1cc(C(=O)NCc2ccccc2)c2c(C)nn(-c3cccc(F)c3)c2n1,14% (active)
16,Cc1ccc(Cn2c(=O)n(-c3ccc(C)c(C)c3)c(=O)c3c(C)c(C)sc32)cc1,46% (active)
17,O=C(Nc1cccc(Cl)c1)c1c(NC(=O)C(F)(F)F)sc2c1CCCC2,-2% (active)
18,Cc1ccccc1Nc1c(-c2ccc(Br)o2)nc2ccc(Cl)cn12,10% (active)
19,Cc1c(-c2nsc(NC(=O)c3ccccc3)n2)nnn1-c1ccc(C(F)(F)F)c(Cl)c1,80% (inactive)
20,CS(=O)(=O)Nc1ccc2c(c1)OCO2,94% (inactive)
21,Cc1ccc(OC(C)C(=O)NCC2(N3CCOCC3)CCCCC2)cc1C (stereo not drawn),86% (inactive)
22,COc1ccccc1NC(=O)c1cc2c(C)nn(-c3ccccc3)c2s1,1% (active)
23,CCCNC(=O)c1c(NC(=O)c2ccccc2)sc2c1CCC(C(C)(C)C)C2 (stereo not drawn),2% (active)
